Screening data as filed in PubChem BioAssay.
This is a sample that favours compounds with a hit; in the whole collection about 3.2% have one here.
MsrA inhibitor: inhibitors of bovine MsrA; purified bovine MsrA, absorbance read-out; inhibition, % at 15.5 µM; 360,000 tested, 0.75% active; AID 651718; in the data active = inhibition above about 4.5%;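 also: 0% = vehicle wells with enzyme and 100% = reference inhibitor wells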
MsrA act: activators of bovine methionine sulfoxide reductase A; purified bovine MsrA, absorbance read-out; AID 602163; activation, % at 10.6 µM; 360,000 tested, 0.3% active; in the data active = activation above about 7.5%;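 also: 0% = vehicle and 100% = reference activator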
Pemphigus Ab inh: inhibitors of pemphigus antibody binding to human desmoglein-3. binding (percent of control), % at 10 µM. DSG3-coupled beads, scFv-anti-DSG3-GFP binding, flow cytometry; hits give low values. 310,000 tested, 0.48% active. AID 588358. P32926;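 active = binding more than 3 SD below its plate's average and above zero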;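 also: hits lower antibody fragment binding to DSG3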
NadD inh: NadD (S. aureus) enzyme inhibition; purified NadD enzyme, colorimetric absorbance read-out; inhibition, % at 20 µM; 360,000 tested, 0.78% active; AID 602399; in the data active = inhibition above about 26%
DAGLB inhibitor: diacylglycerol lipase beta (human) inhibition. 340,000 tested, 0.059% active. inhibition, % at 5.17 µM. HEK293T DAGLB membrane lysate, EnzChek fluorogenic substrate. Q8NCG7; in the data active = inhibition above about 34%;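 also: 0% = enzyme with vehicle and 100% = wells lacking enzyme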
Target sequence (Q8NCG7 whole entry, looked up): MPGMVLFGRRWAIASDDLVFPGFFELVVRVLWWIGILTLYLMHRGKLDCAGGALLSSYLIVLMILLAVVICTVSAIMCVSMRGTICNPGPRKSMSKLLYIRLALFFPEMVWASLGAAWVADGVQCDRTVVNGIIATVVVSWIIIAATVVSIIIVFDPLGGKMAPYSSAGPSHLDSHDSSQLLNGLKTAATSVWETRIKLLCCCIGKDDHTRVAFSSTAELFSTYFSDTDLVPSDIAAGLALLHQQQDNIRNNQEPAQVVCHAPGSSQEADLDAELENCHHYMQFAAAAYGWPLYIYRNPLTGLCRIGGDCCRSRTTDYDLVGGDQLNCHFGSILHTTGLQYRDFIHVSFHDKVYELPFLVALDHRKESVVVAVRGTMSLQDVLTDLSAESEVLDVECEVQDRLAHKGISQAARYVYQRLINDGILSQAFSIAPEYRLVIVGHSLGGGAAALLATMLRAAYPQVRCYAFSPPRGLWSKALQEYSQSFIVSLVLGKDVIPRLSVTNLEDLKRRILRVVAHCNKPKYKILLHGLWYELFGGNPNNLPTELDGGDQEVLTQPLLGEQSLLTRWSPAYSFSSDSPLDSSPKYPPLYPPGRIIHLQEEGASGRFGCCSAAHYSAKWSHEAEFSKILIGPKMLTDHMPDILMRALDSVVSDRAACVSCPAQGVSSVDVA
rCAG RNA binder: binds r(CAG) RNA repeats; r(CAG) RNA repeat, TO-PRO-1 dye displacement fluorescence; inhibition, % at 3 µM; 370,000 tested, 1.3% active; AID 651821;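 active = inhibition above the plate cutoff, the mean of all test compounds on that plate plus 3 SD, cut at about 35% in these data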;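 also: 0% = DMSO alone and 100% = 100 µM mitoxantrone as full dye displacement; higher means more dye released from RNA so lower well fluorescence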
MsrA activ conf: bovine methionine sulfoxide reductase A activation confirmed. activation, % at 10.6 µM. 1,000 tested, 12% active. purified bovine MsrA, absorbance read-out. shares compounds with MsrA act. AID 602270; in the data active = activation above about 4%;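 also: enzyme coupled to thioredoxin and thioredoxin reductase with NADPH; 0% = vehicle wells and 100% = reference activator wells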
Active calls of the source: *; ? = inconclusive; / = no result shown.

SMILES	MsrA inhibitor	MsrA act	Pemphigus Ab inh	NadD inh	DAGLB inhibitor	rCAG RNA binder	MsrA activ conf
O=C(NC1CCCCC1)c1ccc(-c2cn[nH]c2)c2ccoc12	0.9	-2.1	/	-0.1	/	-0.5	/
CC(C)C[C@H]1CNC(=O)C(=O)N1C[C@@H]1CCCN1C[C@H](Cc1ccccc1)N1C[C@H](Cc2ccccc2)N(CC2CCCCC2)C(=O)C1=O	-0.6	7.9*	/	25.6	/	3.4	0.5
CN(CC(=O)Nc1ccccc1N1CCOCC1)S(=O)(=O)c1ccc(Cl)cc1	-0.2	8.0*	99.8	-2.0	-1.0	-5.2	5.5*
CC1CCC2(CCC(=O)N2CCCOC(=O)c2ccccc2)CC1 (stereo not drawn)	/	/	/	/	/	-2.8	/
CCOC(=O)[C@]12CCCC=C1N(Cc1ccc3c(c1)OCO3)C(=O)[C@H](CC(=O)N1CCC(c3ccccc3)CC1)C2	-1.6	-1.3	/	5.0	/	6.9	/
CCNC(=S)N1CCC(C(=O)c2ccc(F)cc2)CC1	0.2	-0.3	97.0	-7.3	-2.4	-0.1	/
CC1=C(C#N)C(Nc2ccc(Cl)cn2)(C(F)(F)F)C(=O)N1 (stereo not drawn)	-0.3	10.3*	/	-2.0	-0.6	-1.1	-1.0
Nc1ccccc1SSc1ccccc1N	0.4	11.2*	82.5	4.5	-11.2	1.4	3.9
CC(=O)NC1(c2ccc(F)cc2)CCN(C(=O)Nc2ccc(F)cc2F)CC1	-0.8	8.6*	100.7	-0.8	-2.6	-0.9	0.5
O=c1oc(C2(O)CCCCC2)cc2ccc(/C=C/c3ccc(F)cc3)cc12	0.0	-3.0	105.2	0.7	-4.8	7.2	/
Cc1cccc(-c2cccc3c4c([nH]c23)[C@@H]2C[C@H](N(C)C(=O)c3ccccc3C)[C@H]([C@H](C)O)C(=O)N2CC4)c1	/	/	/	/	/	7.7	/
Cc1cccc(C)c1Nc1n[nH]c(=S)s1	-1.3	7.5	102.0	17.4	2.0	3.8	/
C=CCSc1nnc(NC(=O)c2nc(SCC)ncc2Cl)s1	/	-3.3	101.0	-5.2	4.0	/	/
CN(C)c1nc(=S)nc(NCc2ccccc2)[nH]1	1.5	5.0	104.8	2.1	-1.4	0.7	/
c1ccc(CN(Cc2ccccc2)c2nn[nH]n2)cc1	-1.2	-3.8	101.9	1.4	1.0	5.1	/
O=C(NC1(C(F)(F)F)N=C2SCCN2C1=O)C1CCCCC1 (stereo not drawn)	-1.6	7.8*	/	-0.8	0.9	27.4	-1.4
Cc1cc(=S)[nH]c(=S)[nH]1	0.8	10.3*	99.6	-2.4	0.6	-2.6	8.2*
CC(Sc1nnc(-c2ccco2)n1C)C(=O)NC1CCCC1 (stereo not drawn)	0.4	16.7*	?	-1.8	-0.2	-1.9	-2.8
CC1=C/C(=C\c2ccc(Br)o2)C(=O)O1	-0.9	-8.5	83.8	-4.3	-1.4	3.9	/
O=C(COc1ccccc1)Nc1nnc(S(=O)(=O)N2CCCC2)s1	-0.3	-1.7	/	3.4	3.1	21.2	/
Cn1nc(N)nc1N1CCN(c2ccc(F)cc2)CC1	-0.6	8.0*	98.4	-2.9	-2.3	-1.4	-1.2
COc1ccc2c3c(ccc2c1)C(=O)/C(=C/O)CC3	0.8	-5.0	/	26.9	5.5	17.5	/
O=C(O)c1ccc(C2(c3ccc(C(=O)O)cc3)OC(=O)c3ccccc32)cc1	0.2	-0.8	116.2	3.9	-0.2	-2.6	/
COC(=O)c1c(NC(C)=O)sc2c1CCCC2	0.7	-4.5	102.8	-0.1	-1.6	-1.9	/
CCOC(=O)c1[nH]c(C)c(C(=O)OCC)c1C	-0.9	-3.0	101.4	-3.3	-2.2	0.1	/
SMILES	MsrA inhibitor	MsrA act	Pemphigus Ab inh	NadD inh	DAGLB inhibitor	rCAG RNA binder	MsrA activ conf
Cn1ncc2c(=O)n(CC(=O)NC34CC5CC(CC(C5)C3)C4)cnc21	-0.3	9.0*	102.9	2.1	-1.1	-0.9	-2.0
COc1cc(NS(=O)(=O)c2ccc(NS(=O)(=O)c3ccccc3)cc2)nc(OC)n1	0.0	1.0	104.5	1.4	-0.2	-0.2	/
CCCc1ccc(C(O)c2ncc(-c3ccc(OC)cc3)[nH]2)cc1 (stereo not drawn)	0.4	-1.0	/	-7.3	/	1.5	/
c1csc(-c2nc(N3CCOCC3)c3ccccc3n2)c1	2.1	6.8	103.8	-6.5	-4.3	-1.0	/
COC(=O)[C@@]12C[C@@H](CC(=O)NCC3CCCCC3)C(=O)N(Cc3ccccc3)C1=CCC(C)(C)C2	0.9	/	/	/	/	-0.8	/
CCC1CCc2sc(C(=O)N(C)CC(=O)Nc3cccc(OC)c3)cc2C1 (stereo not drawn)	-1.2	10.7*	91.9	-9.3	-7.8	3.9	-1.5
COc1ccc(-c2csc(/C(C#N)=C/Nc3cc4oc5ccccc5c4cc3OC)n2)cc1	-0.2	13.4*	84.3	26.0	-0.2	0.6	-0.5
O=[N+]([O-])c1ccc(Sc2nc3ccccc3o2)c([N+](=O)[O-])c1	1.6	7.7*	96.9	-8.0	-31.1	1.1	1.6
CCC(CO)NCc1cc(OC)c(OCC(=O)NCCc2ccccc2)cc1Br (stereo not drawn)	0.5	9.0*	97.7	-3.8	0.3	-4.4	-1.1
O=C(COC(=O)c1cc(F)cc(F)c1)Nc1cccnc1Cl	-0.9	9.1*	123.9	-5.2	-0.2	-1.8	-3.5
N#Cc1cnn(-c2ccc([N+](=O)[O-])cc2[N+](=O)[O-])c1N	-0.4	8.3*	102.0	-5.8	-2.5	0.3	1.5
N#Cc1c(Nc2ccccc2)c(/C=N/N=C/c2ccccc2)c[nH]c1=O	0.0	-2.1	100.2	2.6	-0.4	13.3	/
O=C(Nc1ccccc1N1CCOCC1)c1cc2c(s1)CCCCC2	0.2	-11.9	?	-2.2	-8.1	-5.8	/
CNC(=S)Nc1sc2c(c1C(=O)OC)CCC2	1.8	8.4*	100.4	-0.9	1.5	0.1	2.5
CCOc1ccc(-n2ccnc2)nn1	0.2	8.1*	106.0	-5.8	-6.5	1.0	-3.0
Cc1ccc(S(=O)(=O)Nc2cccc3cccnc23)cc1	-0.8	11.1*	101.3	1.4	-5.0	-3.3	-2.0
CC1CCN(CCCNC(=O)c2cn(C)c3ccc(S(=O)(=O)N4CCCC4)cc3c2=O)CC1	2.7	7.9*	100.7	1.0	1.4	0.9	-0.4
NC(=O)c1ccc(NC(=O)COC(=O)/C=C/c2ccc3c(c2)OCO3)cc1	0.9	-3.7	84.4	-3.3	0.3	0.6	/
CCCc1cc(-c2n[nH]c(C)c2-c2ccc(C(=O)OCC)o2)c(O)cc1O	-0.4	0.7	97.4	-2.8	-2.9	5.9	/
C=CCN(CC#Cc1cccnc1)Cc1ccc(OC)cc1OC	/	/	/	/	/	-3.0	/
